Laboratory results taken from PubChem BioAssay (NCATS).
“And” between values parts separate entries of the source, which are not always exact repeats. Identical values can stand only once. Results filed as inconclusive are left out. More than one record can exist for a structure, and the calls need not agree. The source made the active and inactive calls. The call rests on the fitted dose curve; in most records, active means well fitted inhibition curve with a large enough effect; inconclusive means small, poorly fitted or top-dose-only effect; inactive means flat fitted curve, though single readings scatter.

Columns and labels:
CRL-7250 = normal cell line; assay: Cytotoxic Profiling of Annotated Libraries Using Quantitative High-Throughput Screening (AID 1296008); conditions: Five cell lines viability, CellTiter-Glo ATP luminescence, 48-72 h; max response: hits give low values; further: potency means the concentration at half of the fitted maximal effect; on max response: on the % scale 0 is the no-effect control and ±100 the full control effect
Procedure, shortened: (§1)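 Cells exposed to compounds for 48 or 72 hr at 37 degrees Celsius. Viability read as ATP-coupled luminescence with CellTiter-Glo after 10 min at room temperature.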

HEK293 = assay: as above; conditions: Five cell lines viability, CellTiter-Glo ATP luminescence, 48-72 h; max response: hits give low values
Procedure, shortened: as §1

HaCat [1] = assay: as above; conditions: Five cell lines viability, CellTiter-Glo ATP luminescence, 48-72 h; max response: hits give low values
Procedure, shortened: as §1

KB-3-1 = assay: as above; conditions: Five cell lines viability, CellTiter-Glo ATP luminescence, 48-72 h; max response: hits give low values
Procedure, shortened: as §1

NIH3T3 [2] = assay: as above; conditions: Five cell lines viability, CellTiter-Glo ATP luminescence, 48-72 h; max response: hits give low values
Procedure, shortened: as §1

HACAT [3] = assay: qHTS assay to identify novel small-molecules to repurpose for Merkel cell carcinoma treatment (AID 1296009); conditions: MCC and control cell lines, CellTiter-Glo viability, 72 h; at 44.8 µM (top of the series) unless noted; on activity change, negative = cytotoxicity: on the % scale 0 is the no-effect control and ±100 the full control effect
Procedure, shortened: (§2)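 Dose-response viability screen; 72 hr exposure at 37 degree celsius; CellTiter-Glo added, 10 min room temperature, luminescence read; RLUs scaled between no-cell and DMSO wells.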

HEK293T = assay: as above; conditions: MCC and control cell lines, CellTiter-Glo viability, 72 h; at 44.8 µM (top of the series)
Procedure, shortened: as §2

MCC-26 = assay: as above; conditions: MCC and control cell lines, CellTiter-Glo viability, 72 h; series mostly up to 46 µM
Procedure, shortened: as §2

MKL-1 = assay: as above; conditions: MCC and control cell lines, CellTiter-Glo viability, 72 h; series mostly up to 46 µM
Procedure, shortened: as §2

MCC-13 = assay: as above; conditions: MCC and control cell lines, CellTiter-Glo viability, 72 h; series mostly up to 46 µM
Procedure, shortened: as §2

PC26 = assay: qHTS profiling for inhibitors of Plasmodium falciparum proliferation (AID 504749); further: potency means the concentration at half of the fitted maximal effect; conditions: P. falciparum in erythrocytes, SYBR Green DNA, 72 h; series mostly up to 28.7 µM
Procedure, shortened: (§3)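 Each compound contacts P. falciparum-infected red blood cells for 72 h at 37 C; lysis buffer (Tris, EDTA, saponin, Triton X, SYBR Green I) is added and fluorescence measured next morning; values normalized to controls.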

PC49 = assay: as above; conditions: P. falciparum in erythrocytes, SYBR Green DNA, 72 h; series mostly up to 28.7 µM
Procedure, shortened: as §3

SC27B = assay: as above; conditions: P. falciparum in erythrocytes, SYBR Green DNA, 72 h; series mostly up to 28.7 µM
Procedure, shortened: as §3

TAB109 = assay: as above; conditions: P. falciparum in erythrocytes, SYBR Green DNA, 72 h; series mostly up to 28.7 µM
Procedure, shortened: as §3

TAB113 = assay: as above; conditions: P. falciparum in erythrocytes, SYBR Green DNA, 72 h; series mostly up to 28.7 µM
Procedure, shortened: as §3

TAB165 = assay: as above; conditions: P. falciparum in erythrocytes, SYBR Green DNA, 72 h; series mostly up to 28.7 µM
Procedure, shortened: as §3

W2 = assay: as above; conditions: P. falciparum in erythrocytes, SYBR Green DNA, 72 h; series mostly up to 28.7 µM
Procedure, shortened: as §3

MKL-2 = assay: qHTS assay to identify novel small-molecules to repurpose for Merkel cell carcinoma treatment (AID 1296009); conditions: MCC and control cell lines, CellTiter-Glo viability, 72 h; series mostly up to 46 µM; on activity change, negative = cytotoxicity: on the % scale 0 is the no-effect control and ±100 the full control effect
Procedure, shortened: as §2

UISO = assay: as above; conditions: MCC and control cell lines, CellTiter-Glo viability, 72 h; series mostly up to 46 µM
Procedure, shortened: as §2

NIH3T3 [4] = assay: as above; conditions: MCC and control cell lines, CellTiter-Glo viability, 72 h; at 44.8 µM (top of the series) unless noted
Procedure, shortened: as §2
Further: nearly all actives have a fitted effect of over 60% in size.

O=C(O)CCc1ccc(NCc2cccc(Oc3ccccc3)c2)cc1
inactive: max response (CRL-7250) 4.81% | outcome (HEK293) | max response (HaCat [1]) -7.54% | outcome (HaCat [1]) | max response (KB-3-1) -3.52% and 6.14% | outcome (NIH3T3 [2]) | outcome (HACAT [3]) | outcome (HEK293T) | Potency (MCC-26) | activity change, negative = cytotoxicity (MKL-1) -1.7% [at 0.00266 µM]

CNCc1ccc(-c2[nH]c3cc(F)cc4c3c2CCNC4=O)cc1
inactive: outcome (CRL-7250) | max response (HaCat [1]) 4.8% | outcome (HaCat [1]) | max response (KB-3-1) 9.78% | max response (NIH3T3 [2]) -1.23% and -23.6% | outcome (HACAT [3]) | Potency (MCC-13) | Potency (MCC-26) | Potency (MKL-1)
active: Potency (HEK293) 11.6 µM

O=c1[nH]cnc2[nH]ncc12
inactive: Potency (PC26) | Potency (PC49) | Potency (SC27B) | Potency (TAB109) | Potency (TAB113) | Potency (TAB165) | Potency (W2) | max response (CRL-7250) 2.71% and -1.4% | max response (HEK293) -10.4% | max response (HaCat [1]) 0.897% | outcome (HaCat [1]) | max response (KB-3-1) 2.11% and 5.17% | max response (NIH3T3 [2]) 4.86% and -3.07% | outcome (HACAT [3]) | Potency (MCC-13) | Potency (MCC-26) | Potency (MKL-1) | Potency (MKL-2) | Potency (UISO)

CC(C)(Sc1ccc(CCN(CCCCC2CCCCC2)C(=O)NC2CCCCC2)cc1)C(=O)O
inactive: max response (CRL-7250) -21.5% and -0.943% | max response (HEK293) 4.49% | max response (HaCat [1]) -19.6% and 1.18% | max response (KB-3-1) 5.99% | outcome (KB-3-1) | max response (NIH3T3 [2]) -1.54% and 3.22% | Potency (MCC-13) | Potency (MCC-26) | Potency (UISO)

CC[C@@H](C)[C@H](NC(=O)[C@H](CC1CCCCC1)NC(=O)c1ccno1)C(=O)N1CCC2(CCc3ccccc32)CC1
inactive: max response (CRL-7250) -8.58% and -11.9% | max response (HEK293) -11.2% | outcome (HaCat [1]) | max response (KB-3-1) -5.09% and 8.53% | max response (NIH3T3 [2]) -7.84% and -2.63% | outcome (HACAT [3]) | Potency (MCC-13) | Potency (MCC-26) | Potency (MKL-1) | Potency (MKL-2) | Potency (UISO)

CCCc1nc2c(C)cc(-c3nc4ccccc4n3C)cc2n1Cc1ccc(-c2ccccc2C(=O)O)cc1
active: Potency (PC49) 2510 nM | Potency (SC27B) 1580 nM | Potency (TAB113) 2240 nM | Potency (TAB165) 1580 nM | Potency (W2) 1900 nM
inactive: max response (CRL-7250) -5.08% and 4.25% | outcome (HEK293) | outcome (HaCat [1]) | max response (KB-3-1) 14.7% and 4.38% | max response (NIH3T3 [2]) 1.27% | outcome (NIH3T3 [2]) | outcome (HACAT [3]) | outcome (HEK293T) | Potency (MCC-13) | Potency (MCC-26) | Potency (MKL-1) | Potency (MKL-2) | outcome (NIH3T3 [4]) | Potency (UISO)

CN(C(=O)c1ccc(F)cc1C(F)(F)F)C1CCN(c2nnc(-c3ccnn3C)c3ccccc23)CC1
inactive: max response (CRL-7250) -27.2% and -23.7% | max response (HEK293) -60.8% | max response (HaCat [1]) -6.53% | outcome (HaCat [1]) | max response (KB-3-1) -19.8% | max response (NIH3T3 [2]) -30.1% and 3.56% | outcome (HACAT [3]) | Potency (MCC-13) | Potency (MCC-26) | Potency (MKL-1) | Potency (MKL-2) | Potency (UISO)

OCCn1cc(-c2cnc3nnn(Cc4ccc5ncccc5c4)c3n2)cn1
inactive: max response (CRL-7250) -20.1% | max response (HEK293) -13.9% | max response (HaCat [1]) -20.1% | max response (KB-3-1) 1.4% and -22% | max response (NIH3T3 [2]) -29.5% | Potency (MCC-13) | Potency (MCC-26) | Potency (MKL-1) | Potency (MKL-2) | Potency (UISO)

O=C(O)COCCN1CCN(C(c2ccccc2)c2ccc(Cl)cc2)CC1 (centres undefined)
inactive: max response (CRL-7250) -0.386% | max response (HEK293) 0.378% and -0.675% | max response (HaCat [1]) -5.21% and -2.14% | max response (KB-3-1) 6.76% and 8.88% | max response (NIH3T3 [2]) -0.466% | outcome (NIH3T3 [2]) | Potency (MCC-13) | Potency (MCC-26) | Potency (MKL-1) | Potency (MKL-2) | outcome (NIH3T3 [4]) | Potency (UISO)

CCOc1cc(C(=O)Nc2ccc(Cl)c(-c3nc4ccccc4[nH]3)c2)cc(OCC)c1OCC
active: Potency (HEK293) 16.6 µM
inactive: outcome (CRL-7250) | max response (HaCat [1]) 1.32% and 3.52% | max response (KB-3-1) -16% and -9.64% | max response (NIH3T3 [2]) -3.49% | outcome (NIH3T3 [2]) | Potency (MCC-13) | Potency (MCC-26) | Potency (MKL-1) | outcome (NIH3T3 [4])

Cc1cc(SCc2sc(-c3ccc(C(F)(F)F)cc3)nc2C)ccc1OCC(=O)O
inactive: max response (CRL-7250) -3.25% | max response (HEK293) 3.06% and 3.28% | max response (HaCat [1]) -0.39% and 1.93% | max response (KB-3-1) 0.144% | outcome (KB-3-1) | outcome (NIH3T3 [2]) | Potency (MCC-13) | Potency (MCC-26) | Potency (MKL-1) | Potency (MKL-2) | outcome (NIH3T3 [4]) | Potency (UISO)

COc1cccc2cc(-c3nc(C4CCC(C(=O)O)CC4)n4ncnc(N)c34)[nH]c12 (centres undefined)
inactive: max response (HaCat [1]) -14.5% | max response (NIH3T3 [2]) -35.2% | Potency (MCC-13) | Potency (MCC-26) | Potency (MKL-1) | Potency (MKL-2)
active: Potency (CRL-7250) 166 nM | Potency (HEK293) 5.9 µM and 3.66 µM | Potency (KB-3-1) 2350 nM | Potency (NIH3T3 [2]) 7310 nM
